Reference: PubChem BioAssay (Tox21)
Results filed as inconclusive are left out. Activity calls are given as the source filed them. Calls come from the whole dose curve; as a rule, active = well fitted curve in the direction sought with a large enough effect in the repeat runs; inconclusive = weak or mixed curves; inactive = no such curve, though single readings can be large; an effect the other way counts as inactive or inconclusive.

Legend:
[1] = A CellTox Green Cytotoxicity Assay to monitor cytotoxicity in HEK293 cells - 32 hour (AID 1224881); note: nearly all actives have a fitted effect of over 40% in size; note: potency is the fitted concentration of half-maximal effect
Summary of the method: (§1)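 Fluorescence from a DNA-binding dye excluded by viable cells was measured repeatedly in the same HEK293 wells (600 cells/well) during continuous compound exposure at 37 C. Each assay gives one read point: 0, 8, 16, 24, 32 or 40 h.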

[2] = A CellTox Green Cytotoxicity Assay to monitor cytotoxicity in HepG2 cells - 32 hour (AID 1224883); note: nearly all actives have a fitted effect of over 50% in size; note: potency is the fitted concentration of half-maximal effect
Summary of the method: (§2)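 Real-time cytotoxicity: fluorescence of a cell-impermeant cyanine dye binding DNA of dead HepG2 cells, measured repeatedly (0–40 h) during compound exposure at 37 C. Cells seeded 600/well with reagent, dosed after 5 h.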

[3] = A CellTox Green Cytotoxicity Assay to monitor cytotoxicity in HEK293 cells - 8 hour (AID 1224884); note: nearly all actives have a fitted effect of over 35% in size
Summary of the method: as §1

[4] = qHTS RealTime-Glo MT Cell Viability Assay in HepG2 cells - 16 hour (AID 1224885); note: nearly all actives have a fitted effect of over 50% in size
Summary of the method: (§3)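 Cells + NanoLuc/prosubstrate dispensed (600 cells/well) → 5 h at 37 C/5% CO2 → compounds in DMSO transferred → 40 h incubation at 37 C, luminescence read at 0, 8, 16, 24, 32, 40 h.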

[5] = qHTS RealTime-Glo MT Cell Viability Assay in HEK293 cells - 24 hour (AID 1224886); note: nearly all actives have a fitted effect of over 50% in size; note: potency is the fitted concentration of half-maximal effect; for activity change, negative = cytotoxicity: top concentration of the series differs between compounds
Summary of the method: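 Tox21 10K qHTS, HEK293, 600 cells/well, RealTime-Glo reagent co-dispensed with cells; 5 h preincubation, compound by pintool, 37 C, luminescence at 0–40 h.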

[6] = qHTS RealTime-Glo MT Cell Viability Assay in HEK293 cells - 8 hour (AID 1224887); note: nearly all actives have a fitted effect of over 50% in size; note: potency is the fitted concentration of half-maximal effect; for activity change, negative = cytotoxicity: top concentration of the series differs between compounds
Summary of the method: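 Luminescence, which tracks viable cell number through reduction of the prosubstrate to a NanoLuc substrate, was read over continuous 37 C culture. Cells (600/well) were premixed with reagent and rested 5 h before 23 nL of compound in DMSO was pinned.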

[7] = A CellTox Green Cytotoxicity Assay to monitor cytotoxicity in HEK293 cells - 16 hour (AID 1224888); note: nearly all actives have a fitted effect of over 35% in size; note: potency is the fitted concentration of half-maximal effect
Summary of the method: as §1

[8] = qHTS RealTime-Glo MT Cell Viability Assay in HepG2 cells - 0 hour (AID 1224889); note: nearly all actives have a fitted effect of over 50% in size
Summary of the method: as §3

[9] = A CellTox Green Cytotoxicity Assay to monitor cytotoxicity in HepG2 cells - 8 hour (AID 1224890); note: nearly all actives have a fitted effect of over 45% in size
Summary of the method: as §2

[10] = A CellTox Green Cytotoxicity Assay to monitor cytotoxicity in HepG2 cells - 0 hour (AID 1224882); note: nearly all actives have a fitted effect of over 35% in size; note: potency is the fitted concentration of half-maximal effect
Summary of the method: as §2
% is set by controls: 0 for no effect and ±100 for the full control effect.

CCCCCCCCCO
inactive: Potency [1] | Potency [2] | Potency [3] | Potency [4] | Potency [5] | Potency [6] | Potency [7] | Potency [8] | Potency [9]

CCCCCCCCC(CO)CCCCCC (configuration not stated)
inactive: Potency [1] | Potency [2] | Potency [3] | Potency [4] | Potency [5] | Potency [6] | Potency [7] | Potency [8] | Potency [9]

CN1CCN(C2=Nc3cc(Cl)ccc3Nc3ccccc32)CC1
inactive: Potency [1] | Potency [10] | Potency [9]
active: Potency [2] 23.9 µM | Potency [7] 4.25 µM

COc1ccc(C(C)=O)cc1
inactive: Potency [1] | Potency [2] | Potency [3] | Potency [4] | Potency [5] | Potency [6] | Potency [7] | Potency [8] | Potency [9]

CC1=CCC(C(C)C)C=C1 (configuration not stated)
inactive: Potency [1] | Potency [2] | Potency [3] | Potency [4] | Potency [5] | Potency [6] | Potency [7] | Potency [8]

NC(N)=N/N=C/c1c(Cl)cccc1Cl
inactive: Potency [1] | Potency [10] | Potency [4] | Potency [5] | Potency [7]

O=S1(=O)N=C(O)c2ccccc21
inactive: Potency [1] | Potency [10] | Potency [3] | Potency [4] | Potency [5] | Potency [7] | Potency [9]

CCOC(=S)SSC(=S)OCC
inactive: Potency [1] | Potency [2] | Potency [3] | Potency [4] | Potency [5] | Potency [7] | Potency [8] | Potency [9]

CN(C)CCCOc1nn(Cc2ccccc2)c2ccccc12
inactive: Potency [1] | Potency [10] | Potency [3] | Potency [4] | Potency [6] | Potency [7] | Potency [9]

Cc1ccc(C(C)c2ccc(C)c(C)c2)cc1C
inactive: Potency [1] | Potency [2] | Potency [3] | Potency [4] | Potency [5] | Potency [6] | Potency [7] | Potency [8] | Potency [9]

CCCCCCCCCCCCCCCBr
inactive: Potency [1] | Potency [2] | Potency [3] | Potency [4] | Potency [5] | Potency [6] | Potency [7] | Potency [9]

CCCCc1cc2ccccc2c(OCCN(C)C)n1
active: Potency [1] 21.3 µM
inactive: Potency [10] | Potency [4] | Potency [7] | Potency [8] | Potency [9]

CCCCCOC(=O)c1ccc(O)cc1
active: Potency [1] 49.6 µM | Potency [5] 44.2 µM | Potency [6] 44.2 µM
inactive: Potency [10] | Potency [3] | Potency [4] | Potency [9]

COCCO
inactive: Potency [1] | Potency [2] | Potency [3] | Potency [4] | Potency [5] | Potency [6] | Potency [7] | Potency [8] | Potency [9]

CCCCOc1ccc(CC(=O)NO)cc1
inactive: Potency [1] | Potency [10] | Potency [3] | Potency [4] | Potency [7]

C=CC[N+]1([C@H]2C[C@H]3[C@@H]4CC[C@H]5C[C@H](OC(C)=O)[C@@H](N6CCCCC6)C[C@]5(C)[C@H]4CC[C@]3(C)[C@H]2OC(=O)CC)CCCCC1
inactive: Potency [1] | Potency [2] | Potency [3] | Potency [4] | Potency [5] | Potency [6] | Potency [7]

CC(C)(C)c1ccc(S)cc1
inactive: Potency [1] | Potency [2] | Potency [3] | Potency [4] | Potency [5] | Potency [6] | Potency [7] | Potency [8] | Potency [9]

CCN(CCO)CCCC(C)Nc1ccnc2cc(Cl)ccc12 (configuration not stated)
inactive: cytotoxicity increase [1] -1.54% [at 6.97 µM] | cytotoxicity increase [2] 10.8% [at 6.97 µM] | cytotoxicity increase [3] 0.302% [at 6.97 µM] | activity change, negative = cytotoxic [4] 4.27% [at 6.97 µM] | activity change, negative = cytotoxicity [5] -0.518% [at 6.97 µM] | activity change, negative = cytotoxicity [6] 0.498% [at 6.97 µM] | activity change [7] -1.57% [at 6.97 µM, active compounds read high] | activity change, negative = cytotoxicity [8] 5.1% [at 6.97 µM] | cytotoxicity increase [9] 17.5% [at 6.97 µM]

O=S1(=O)c2cccc3cccc(c23)N1CCCN1CCN(c2ccc(F)cc2)CC1
inactive: Potency [1] | Potency [2] | Potency [3] | Potency [4] | Potency [5] | Potency [6] | Potency [7] | Potency [8]

Cc1cccc(Oc2ccccc2)c1
active: Potency [5] 47.8 µM
inactive: Potency [1] | Potency [10] | Potency [3] | Potency [4] | Potency [7] | Potency [8] | Potency [9]

COc1cc(C(C)(C)C)c(O)c(C(C)(C)C)c1
active: Potency [1] 43.6 µM
inactive: Potency [10] | Potency [4] | Potency [5] | Potency [8]

C=C(C)C(=O)OCCOc1ccccc1
inactive: Potency [1] | Potency [2] | Potency [3] | Potency [4] | Potency [5] | Potency [6] | Potency [7] | Potency [8] | Potency [9]

CC(C)(C)C1CCCCC1O (configuration not stated)
inactive: Potency [1] | Potency [10] | Potency [3] | Potency [4] | Potency [5] | Potency [6] | Potency [7] | Potency [8] | Potency [9]

CCCCCOC(=O)COc1cc(N2C(=O)C3=C(CCCC3)C2=O)c(F)cc1Cl
inactive: Potency [1] | Potency [2] | Potency [3] | Potency [4] | Potency [5] | Potency [6] | Potency [7] | Potency [9]

O=C(O)[C@@H]1[C@H]2C[C@H]3c4[nH]c5ccccc5c4CCN3C[C@@H]2CC[C@@H]1O
inactive: Potency [1] | Potency [3] | Potency [4] | Potency [5] | Potency [6] | Potency [7] | Potency [8]
active: Potency [10] 10.7 µM

CC(Cc1cccc(C(F)(F)F)c1)NCCOC(=O)c1ccccc1 (configuration not stated)
active: Potency [1] 21.3 µM
inactive: Potency [10] | Potency [3] | Potency [4] | Potency [7] | Potency [8]

CC(=O)O[C@@H]1C(=O)O[C@@H]2[C@H]1OC(=O)[C@@H]2OC(C)=O
inactive: Potency [1] | Potency [10] | Potency [3] | Potency [4] | Potency [5] | Potency [6] | Potency [7] | Potency [8] | Potency [9]

CCCCCC/C=C/C=O
inactive: Potency [1] | Potency [10] | Potency [4] | Potency [5] | Potency [7] | Potency [8] | Potency [9]

Cn1c(=O)c2c(ncn2CC(O)CO)n(C)c1=O (configuration not stated)
inactive: Potency [1] | Potency [10] | Potency [3] | Potency [4] | Potency [5] | Potency [6] | Potency [7] | Potency [8] | Potency [9]

CC1CCc2cc(F)cc3c(=O)c(C(=O)O)cn1c23 (configuration not stated)
inactive: Potency [1] | Potency [2] | Potency [3] | Potency [4] | Potency [5] | Potency [6] | Potency [7] | Potency [8] | Potency [9]

Cc1ccccc1N=Nc1ccc(N=Nc2c(O)ccc3ccccc23)c(C)c1
inactive: Potency [1] | Potency [2] | Potency [3] | Potency [4] | Potency [5] | Potency [6] | Potency [7] | Potency [8] | Potency [9]

CCCCOC(O)CC (configuration not stated)
inactive: Potency [1] | Potency [2] | Potency [3] | Potency [4] | Potency [5] | Potency [7] | Potency [8] | Potency [9]

O=C(/C=C/c1ccc(O)c(O)c1)O[C@@H]1C[C@](O)(C(=O)O)C[C@@H](O)[C@H]1O
inactive: Potency [1] | Potency [2] | Potency [3] | Potency [4] | Potency [5] | Potency [6] | Potency [7] | Potency [8] | Potency [9]

CN(C)CCCNCCCN
inactive: Potency [1] | Potency [10] | Potency [3] | Potency [4] | Potency [5] | Potency [6] | Potency [7] | Potency [9]

CCCC[C@H]1CN(CC2CCOCC2)C(=O)OC12CCN(C1(C)CCN(C(=O)c3c(C)ncnc3C)CC1)CC2
inactive: Potency [1] | Potency [10] | Potency [3] | Potency [4] | Potency [5] | Potency [7] | Potency [9]
